Rows were chosen to be rich in hits. Some 10% of all compounds tested hit in one or more screens of this group.
Gal4-VP16 FLuc: Gal4-VP16 reporter inhibition counter-screen | Drosophila S2 Gal4-VP16 UAS-luciferase, luminescence, 20 h | Potency, µM (titrated, usually from 53.6 µM), actives largely listed as inhibitors | 310,000 compounds, 3.5% hits | AID 2546;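 note: Gal4-VP16 expression switched on by copper sulfate through the metallothionein promoter; nearly all actives have a fitted effect of over 50% in size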
SW480 rerep: inducers of DNA re-replication in SW480 colon cancer cells; Potency, µM (titrated, usually from 46.1 µM), actives largely listed as activators; SW480 DNA re-replication, Hoechst DNA content imaging, 48 h; 340,000 compounds, 1.8% hits; note: nearly all actives have a fitted effect of over 55% in size
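Per well, 250 cells were exposed to pinned compound for 48 hr. Nuclear DNA was visualised with Hoechst (40 min, 37 C) and total object intensity recorded by fluorescence scanning.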
MCF10A rereplic: inducers of DNA re-replication in MCF 10A breast cells; Potency, µM (titrated, usually from 46.1 µM), most hits filed as activators; AID 624296; MCF 10A DNA re-replication, Hoechst nuclear intensity, 48 h; 350,000 compounds, 2.9% hits; note: nearly all actives have a fitted effect of over 50% in size
KB-V1 MDR tox: KB-V1 MDR subline cytotoxicity; KB-V1 MDR cells viability, CellTiter-Glo, 72 h; Potency, µM (doses to about 46.1 µM), hits mostly cytotoxic; 400,000 compounds, 3.4% hits; note: nearly all actives have a fitted effect of over 60% in size
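KB-V1 cells (P-gp-expressing MDR subline of KB-3-1) in phenol-red-free DMEM with 10% FBS were exposed to library compounds over a concentration series for 72 h at 37 degrees C. Viability read by CellTiter-Glo luminescence; concentration-effect curves fitted after normalization.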
KB-3-1 tox: kills parental KB-3-1 adenocarcinoma cells; KB-3-1 viability, CellTiter-Glo ATP luminescence, 72 h; Potency, µM (titrated, usually from 46.1 µM), hits mostly cytotoxic; 400,000 compounds, 1.4% hits; AID 1347075; note: nearly all actives have a fitted effect of over 60% in size
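Multi-concentration cytotoxicity screen in KB-3-1 cells grown in DMEM lacking phenol red with 10% FBS. After 72 h at 37 °C with compound, ATP-dependent luminescence was recorded.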
RORg inh: inhibitors of mouse ROR gamma transcriptional activity. P51450. Drosophila S2 Gal4-RORgamma UAS-luciferase reporter, 20 h. Potency, µM (highest dose often 53.6 µM), most hits filed as inhibitors. 310,000 compounds, 5.4% hits; note: nearly all actives have a fitted effect of over 60% in size
Target sequence (P51450 whole entry, looked up, the tested form may be a part): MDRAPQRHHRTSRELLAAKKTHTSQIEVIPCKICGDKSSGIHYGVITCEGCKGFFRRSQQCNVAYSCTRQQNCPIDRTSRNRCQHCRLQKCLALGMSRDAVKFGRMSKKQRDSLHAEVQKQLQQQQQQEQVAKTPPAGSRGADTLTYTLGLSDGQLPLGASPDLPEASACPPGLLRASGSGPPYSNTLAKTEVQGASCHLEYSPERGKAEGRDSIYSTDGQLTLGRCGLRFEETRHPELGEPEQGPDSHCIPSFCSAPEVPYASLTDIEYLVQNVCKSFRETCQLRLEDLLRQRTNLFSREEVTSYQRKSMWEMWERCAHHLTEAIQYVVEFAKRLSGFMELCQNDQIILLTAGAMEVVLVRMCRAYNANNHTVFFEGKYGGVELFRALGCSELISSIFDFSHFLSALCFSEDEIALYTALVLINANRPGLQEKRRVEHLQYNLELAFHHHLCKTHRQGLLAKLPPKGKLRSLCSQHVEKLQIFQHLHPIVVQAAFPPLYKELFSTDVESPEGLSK
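Using a luciferase readout, inhibitors were identified by reduced reporter activity in Drosophila cells coexpressing a copper-inducible Gal4–ROR gamma fusion and UAS-driven Photinus luciferase, incubated 20 hr after 700 uM copper sulfate.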
Hits are given with their value; i = inactive; ? = inconclusive; nt = no result given; [ ] = dose if it differs, or a comment. Calls come from the whole dose curve; as a rule, active = well fitted curve in the direction sought with a large enough effect; inconclusive = small, poorly fitted or top-dose-only effect, or another doubt; inactive = no such curve, though single readings can be large; an effect the other way counts as inactive or inconclusive.

SMILES | Gal4-VP16 FLuc | SW480 rerep | MCF10A rereplic | KB-V1 MDR tox | KB-3-1 tox | RORg inh
CNS(=O)(=O)c1ccc(N2CCCC2)c([N+](=O)[O-])c1 | i | i | i | i | i | i
CC(=O)c1c(C)[nH]c(C(=O)N2CCCC(C)C2)c1C (centres undefined) | i | 2.3µM | i | i | i | i
NS(=O)(=O)c1ccc(NC(=S)NC(=O)/C=C/c2ccco2)cc1 | i | i | i | i | ? | i[10 µM]
CCCCCCN1C[C@H](n2cc(C3CC3)nn2)[C@@H](O)C[C@@H]1c1ccc(Cl)cc1 | nt | nt | nt | i | i | nt
CC1CCN(c2ccccc2NC(=S)NC(=O)c2ccco2)CC1 | nt | i | 18µM | 18µM | i | nt
O=c1[nH]c(=O)n([C@@H]2C[C@H](O)[C@H](CO)O2)cc1I | i | i | i | nt | nt | i[2.98 µM]
O=c1c2cc(N3CCOCC3)ccc2[nH]c(=S)n1Cc1ccco1 | ? | ? | ? | 13µM | i | 14µM
CCc1cccc(NC(=S)N(CCCN2CCOCC2)C(C)c2cc3cccc(OC)c3o2)c1 (centres undefined) | ? | i | i | i | i | 11.2µM
CCOc1ccc2cc(C3CC(c4ccco4)=NN3S(=O)(=O)c3ccccc3)c(Cl)nc2c1 (centres undefined) | i | i | i | 5.8µM | i | i
O=C(NCCc1csc(-c2ccc(F)cc2)n1)c1cccs1 | nt | nt | nt | i | i | nt
Cc1ccccc1C(=O)Nc1cc(S(=O)(=O)N2CCCCC2)ccc1N1CCN(C)CC1 | i | i | i | ? | ? | i
Cc1nn(-c2ccccc2)c(Cl)c1/C=N/Nc1nnc(C)c(=O)[nH]1 | i | i | i | ? | i | i
COc1ccc(C(=O)COc2ccccc2C#N)cc1 | i | i | 16.4µM | i | i | i
CN(CC/C=C1/c2ccccc2CSc2ccccc21)CCCO | ? | ? | i | 23µM | i | i
C=C(C)CNC(=S)N/N=C(\C)c1ccc(-n2ccnc2)cc1 | 7.9µM | i | ? | 15µM | i | 6.3µM
COc1ccccc1OCCCn1c(=O)sc2ccccc21 | i | i | i | 15µM | i | i
CC(C)=CCC[C@H](C)C[C@@H]1CC2=C(C(=O)OC(C)(C)O2)[C@@H](c2ccc(F)cc2)O1 | nt | nt | nt | i | i | nt
Cc1ccccc1CN(C)CCS(=O)(=O)c1cc(Cl)ccc1Cl | i | 18µM | 9.2µM | ? | ? | i
CN1CCN(c2ccccc2NC(=O)c2ccc(-c3cccc(Cl)c3)o2)CC1 | i | ? | 21µM | i | ? | i
CCC(C(=O)NC(C)(C)C)N(C(=O)Cn1nnc(-c2ccccc2F)n1)c1cccc2c1CCCC2 (centres undefined) | i | i | i | 1.64µM | i | i
Cc1cnc(CNC(=O)c2ccc3oc(C(C)C)nc3c2)[nH]1 | i | i | i | ? | i | i
CCC(C(=O)NC1CCCC1)N(Cc1cccs1)C(=O)Cn1nnc(-c2ccc(OC)c(OC)c2)n1 (centres undefined) | i | i | i | i | i | i
O=C(O)c1ccccc1OC1=NS(=O)(=O)c2ccccc21 | nt | nt | nt | i | ? | nt
Cc1ccc(-c2cc(C(=O)N3CCc4ccccc4C3)[nH]n2)cc1C | i | i | i | i | i | 1µM
O=C(Cc1ccccc1)N/N=C/c1cc(Br)cc(Br)c1O | 1.6µM | 4.1µM | 7.3µM | i | ? | 0.79µM
SMILES | Gal4-VP16 FLuc | SW480 rerep | MCF10A rereplic | KB-V1 MDR tox | KB-3-1 tox | RORg inh
COc1ccc(-c2nnc(NC(=O)C(C)C)o2)cc1 | ? | i | i | i | i | 11µM
O=S(=O)(c1ccc(Br)s1)N1CCN(c2cccc(C(F)(F)F)c2)CC1 | nt | nt | nt | i | i | nt
COC(=O)c1ccccc1N(C)S(=O)(=O)c1cc2c3c(c1)CC(=O)N3CCC2 | nt | nt | nt | i | i | nt
N#Cc1cccc(NC(=O)c2cc(C3CCCCN3S(=O)(=O)c3ccccc3)on2)c1 (centres undefined) | nt | nt | nt | ? | i | nt
CCOC(=O)CSc1nc2ccc(NC(=O)COc3ccccc3C)cc2s1 | nt | nt | nt | i | i | nt
O=C(c1csc2c1CCCC2)N1CCN(c2ncccn2)CC1 | i | i | i | 16µM | i | i
Cc1ccc(Cn2ccc(NC(=O)c3nn(C)cc3[N+](=O)[O-])n2)cc1 | i | 12µM | 13µM | 10µM | ? | i
CCN(CC)C(=O)c1ccc2nc3ccccc3nc2c1 | i | 5.2µM | ? | 16µM | 5.8µM | i
CCOc1ccc(CNC(=O)Cc2ccc(NC(=O)N3CCSc4ncccc43)cc2)cc1 | nt | nt | nt | i | i | nt
O=C(Cn1nc(-c2ccccc2)c2c(c1=O)CCCC2)Nc1ccc(F)c(Cl)c1 | nt | nt | nt | ? | 23.1µM | nt
CCN1CCN(S(=O)(=O)c2ccc(Cl)c(C(=O)NCCc3ccccc3)c2)CC1 | nt | 15µM | i | i | i | nt
Cc1ccc(O)c(NC(=O)CCSc2nc(-c3ccco3)cc(C(F)(F)F)n2)c1 | nt | nt | nt | i | i | nt
CC(=O)C(Sc1nc(N2CCOCC2)nc(N2CCOCC2)n1)C(=O)Nc1ccccc1 (centres undefined) | ? | i | i | i | i | 0.891µM
COc1ccc(CNC(=O)c2nc(Cn3nc(C)c(Br)c3C)no2)cc1OC | nt | nt | nt | i | i | nt
CC1CCCN(CCC(=O)c2ccc(Br)cc2)C1 (centres undefined) | 20µM | ? | ? | i | i | ?
CC(C)Oc1ccc(/C=C(/NC(=O)c2ccccc2)C(=O)NCCC(=O)O)cc1 | i | i | i | ? | i | 11µM
O=C(COc1ccccc1Br)NC1CC1 | i | i | i | i | i | i
Cc1ccccc1CN1C(=O)c2ccccc2C1c1nnnn1Cc1ccccc1 (centres undefined) | nt | nt | nt | ? | i | nt
O=C(O)c1ccc(NNC(=S)Nc2cc(C(F)(F)F)ccc2Cl)cc1 | ? | i | i | i | i | 3.16µM
COc1ccc(C(=O)NC(=S)NNC(=O)COc2ccccc2)cc1 | ? | i | ? | ? | ? | 7.08µM
CCNc1nc(C#N)nc(NCC)n1 | nt | nt | nt | i | i | nt
CC1(c2cccc(Br)c2)NC(=O)N(CC(=O)NCC2CCCO2)C1=O (centres undefined) | nt | i | i | i | i | nt
O=C(CN1C(=O)CCC1=O)c1ccc(-c2ccccc2)cc1 | i | i | i | i | i | i
C#CCCCO/N=C1/C[C@@H](O)[C@@H](O)[C@@H]2[C@@H]3C(=O)N(C(C)(C)C)C(=O)[C@H]3CC[C@H]12 | i[10 µM] | nt | nt | nt | nt | i[10 µM]
CC(C)(Cc1nc2ccccc2[nH]1)c1nc2ccccc2[nH]1 | nt | nt | nt | ? | i | nt
c1ccc2c(c1)CCC[C@@H]2C1=NCCN1 | i | i | i | nt | nt | i
Cc1cccn2c(=O)c(-c3nnn[nH]3)cnc12 | i | i | i | nt | nt | i
Cc1ccc(C2=NOC(C)(c3sc(-c4ccc(Cl)cc4)nc3C)C2)cc1 (centres undefined) | nt | i[9.22 µM] | i | i | i | nt
Cc1ccc(C)c(Nc2nn3c(=O)c4ccc(C(=O)N(C)Cc5ccccc5)cc4nc3s2)c1 | nt | nt | nt | i | i | nt
Cc1cccc(C(=O)Nc2cc(-c3ccccc3F)nn2-c2ccccc2)c1 | nt | nt | nt | i | i | nt
